PLAP act = activators of human placental alkaline phosphatase; AID 696; purified PLAP enzyme, luminescent substrate read-out; hits give high values; P05187; 1.2% of 96,000 active; activation fold at 20 µM; in the data active means activation fold above about 2
Target sequence (P05187 whole entry, looked up): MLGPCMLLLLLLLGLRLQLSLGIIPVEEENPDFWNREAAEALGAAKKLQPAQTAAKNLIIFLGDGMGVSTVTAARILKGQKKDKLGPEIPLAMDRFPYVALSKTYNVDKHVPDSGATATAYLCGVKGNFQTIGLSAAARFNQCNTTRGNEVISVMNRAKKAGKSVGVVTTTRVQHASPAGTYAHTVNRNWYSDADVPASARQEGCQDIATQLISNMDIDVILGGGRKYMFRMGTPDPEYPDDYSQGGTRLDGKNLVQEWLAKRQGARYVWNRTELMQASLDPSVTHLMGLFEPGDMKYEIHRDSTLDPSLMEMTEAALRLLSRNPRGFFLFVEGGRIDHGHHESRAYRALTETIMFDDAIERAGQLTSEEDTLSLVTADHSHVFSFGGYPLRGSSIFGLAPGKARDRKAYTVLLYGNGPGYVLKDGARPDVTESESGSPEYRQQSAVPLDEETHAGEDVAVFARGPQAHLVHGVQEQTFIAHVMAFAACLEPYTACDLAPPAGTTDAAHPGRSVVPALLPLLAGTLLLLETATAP
hDAT+cocaine = human DAT dopamine uptake with cocaine, either direction | Q01959 | LLC-PK1 hDAT cells, [14C]-dopamine uptake with cocaine IC80; actives deviate in either direction | B-score at 10 µM | 1.3% of 110,000 active;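 active means Z score or B-score, a plate-position-corrected score, falls beyond the plate's 99.7% confidence bounds, in either direction; inactive means both scores lie inside the 99.7% bounds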;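 further: scored against the spread of the other compound wells on the same plate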
PostGolgi ctrl = growth of the yeast control strain, post-Golgi counter-screen. efflux-deficient yeast background strain, growth absorbance A615, 16 h. inhibition, % at 10 µM. 5% of 98,000 active
Cav32 inh = inhibitors of human Cav3.2 T-type calcium channel; O95180; B-score at 10 µM; 4% of 100,000 active; Cav3.2-expressing cells, Fluo-4 calcium fluorescence FDSS; hits give low values; AID 449739;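 active means single-dose well whose peak fluorescence ratio is a statistical outlier from its plate by either plate-standardised score or position-corrected B-score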
PostGolgi yeast = growth inhibition of a yeast mutant, post-Golgi transport screen. post-Golgi transport phenotypic cell assay. inhibition, % at 10 µM. 0.9% of 98,000 active. AID 739;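 further: yeast cells grown in 1536-well plates; yeast grown about 18 h at 30C before absorbance read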
An asterisk follows results filed as active; x = no result shown. Most compounds without a hit are left out; they make up all but 9.6% or so of the library. Unless noted, no stated cut-off is given here; in the data, active means inhibition above about 30%; inactive means the rest.

SMILES	PLAP act	hDAT+cocaine	PostGolgi ctrl	Cav32 inh	PostGolgi yeast
COc1ccc(Cl)cc1N/C(N)=N/c1nc(CSc2ccc(C)cc2)cc(=O)[nH]1	2.6*	0.099	0	-3	12
CCOC(=O)C1CCCN(C(=O)C2c3ccccc3Oc3ccccc32)C1 (stereo not given)	1.4	-0.21	16	-5.8*	-1
COCCNc1nc(-c2cc(C(=O)Nc3ccccc3)on2)cc(C(C)C)n1	x	1.4	x	-2.3	x
COc1cc(Cn2c(=O)oc3ccc(C)cc32)ccc1OC(C)C	x	1.3	x	-3.5	x
Cc1ccc(N2CC(C(=O)NC3=NCCS3)CC2=O)cc1 (stereo not given)	0.8	-1.2	9	-0.28	-1
O=C1NC(c2ccccc2)=C(c2nc3ccccc3s2)C(c2ccc(F)cc2)N1 (stereo not given)	1	2.4	41*	-5.1	0
COc1ccc(N(C(=O)Cn2cnc3ccccc32)C(C(=O)NC2CCCCC2)c2ccccc2)cc1 (stereo not given)	1.3	0.23	-4	-3.5*	-3
Cc1cc2n(n1)C(c1ccc(N(C)C)cc1)Nc1ccccc1-2 (stereo not given)	1.1	-0.57	23	-7.2*	-2
CC(=N\Nc1ccc(Cl)cc1)/C(=N/O)C(=O)Nc1ccccc1	1	-0.17	16	-0.028	0
Cc1nc2ccccc2c(=O)n1NCc1cc(Br)cs1	0.9	-0.35	23	-0.96	-3
CCCSc1ncc(Cl)c(C(=O)Nc2ccc(S(=O)(=O)N3CC(C)OC(C)C3)cc2)n1 (stereo not given)	1.8	-0.35	21	1.7	39*
Clc1ccc(OCc2nc(-c3ccncc3)no2)c(Br)c1	1.3	x	79*	x	46*
N#CC1=C(N)NC(SCc2ccccc2)=C(C#N)C12CCCCC2	0.8	x	91*	x	103*
COc1ccc(S(=O)(=O)N(CC(=O)N2CCN(C)CC2)c2ccccc2)cc1OC	1.7	-0.34	11	-1.1	-11
Cc1ccc(N(C(=O)C2CCC(=O)N2)C2(C(=O)NC3CCCC3)CCCCC2)cc1 (stereo not given)	1.4	-0.9	10	-0.18	-1
CC1=C(C(=O)OCC(C)C)C(c2ccc(F)cc2)NC(=O)N1 (stereo not given)	0.9	0.45	33*	0.56	3
COc1ccc(C)cc1NC(=O)Nc1ccc(Br)cn1	0.5	-0.71	8	1.6	-2
Cc1ccc(C)c(NC(=S)NCc2ccc3c(c2)OCO3)c1	1	1.1	-10	-1.2	-1
COc1ccccc1NC(=O)c1cc2n(n1)C(C(F)(F)F)CC(c1ccc3c(c1)OCO3)N2 (stereo not given)	1.3	0.25	37*	-1	12
Cc1cc(OCC(=O)N2CCCC2)ccc1Cl	1.2	0.87	0	-0.0027	1
Cc1cccc(Cn2c(N(C)Cc3ccccc3)nc3c2c(=O)[nH]c(=O)n3C)c1	1	-0.97	47*	-3.3	-5
O=C(Cn1cnc2c(nnn2Cc2ccc(Cl)cc2)c1=O)N1CCN(c2ccccc2)CC1	x	1.2	x	-4.4*	x
CCN(CC)C(=O)N1CCc2ccccc2C1CN1C(=O)c2ccccc2C1=O (stereo not given)	x	0.024	x	-4.2*	x
Cc1cccc(NS(=O)(=O)c2ccc(Br)s2)n1	1.3	-0.49	6	0.32	0
CCCc1nnc(SCC(=O)N2CCCC(C)C2)n1CC1CCCO1 (stereo not given)	1	1.4	-5	0.36	7
SMILES	PLAP act	hDAT+cocaine	PostGolgi ctrl	Cav32 inh	PostGolgi yeast
Cc1cc(C(=O)NCCCN2CCN(c3cc(Cl)ccc3C)CC2)n(-c2ccccc2)n1	1.6	-0.3	0	-4.7*	-6
O=C(CN1C2CCCC1CC(NC(=O)c1ccccc1)C2)Nc1nccs1 (stereo not given)	x	0.53	x	0.96	x
CSc1nc(Sc2ccccc2Cl)c2ccccc2n1	1	0.13	6	-0.6	-10
Cc1ccc(OCCCCn2cnc3ccccc32)c(C)c1	1.2	-1.5	32*	-2.6	-4
COc1ccc(Cn2nnnc2C(c2cc3cc(C)ccc3[nH]c2=O)N2CCOCC2)cc1 (stereo not given)	1.3	-0.42	44*	0.047	13
CCC(=C(c1ccc(OC)cc1)c1ccc(OC)cc1)c1cn(CC(O)CN2CCN(C)CC2)c2ccccc12 (stereo not given)	1.8	x	91*	x	28
O=C(CC1C(=O)NCCN1C(=S)Nc1ccccc1)Nc1ccc2c(c1)OCCO2 (stereo not given)	1	0.38	4	0.59	-1
CCN(C(=O)COc1ncnc2ccc(Br)cc12)C1CCS(=O)(=O)C1 (stereo not given)	1	0.57	7	1.3	1
CCCS(=O)(=O)c1c(S(=O)(=O)CCC)c2ccccn2c1C(=O)OC	1.3	-0.42	3	0.015	1
Cc1nc2c3ccccc3nc(SCC(=O)N3CC(C)CC(C)C3)n2n1 (stereo not given)	1.4	x	32*	x	0
CC(=O)C1=C(O)C(=O)N(c2cc(C(C)(C)C)on2)C1c1ccc(Br)cc1 (stereo not given)	1.2	0.59	18	-5.9*	-4
O=C(CN1CCN(Cc2ccccc2)CC1)NC(=O)NCc1ccco1	1.1	0.5	15	0.41	-3
CC(C)Sc1nc2c(c(=O)n(C)c(=O)n2C)n1Cc1ccc(Cl)cc1	1.1	-0.12	77*	-4.5*	-4
CCC/C(=N/NC(=O)c1csc(C)c1C)c1ccc(Cl)s1	0.8	0.94	9	-1.1	1
CCN(C(=O)CSc1ncccc1C(=O)OC(C)C)c1cccc(C)c1	1.7	1.4	1	-5.6*	-11
CCOc1ccccc1N1C(=O)c2ccc(C(=O)Nc3cccnc3)cc2C1=O	1.4	-0.039	-4	-2.9*	-8
Cc1nn2c(-n3ccnc3C)c3c(nc2c1-c1ccccc1)CCC3	1.5	0.22	10	0.28	-4
Cc1ccc(CN2C3=NCCCN3c3ccccc32)cc1	0.6	0.46	1	0.018	0
O=C(CCc1nc(-c2cccs2)no1)NCc1ccc(F)cc1Cl	0.8	0.025	14	-4.5*	4
CCCCC(CC)C(=O)NCCCN1CCN(CCCNC(=O)C(CC)CCCC)CC1 (stereo not given)	1.7	0.02	-1	-7.3*	-5
O=C(OCc1cc2ccccc2[nH]c1=O)C1CCCCC1	1	-0.47	13	-0.98	30*
c1ccc(NCc2nnc3n2CCCCC3)cc1	0.9	1.9*	12	0.18	0
CC1=CCC2(CO)COC(c3ccccc3O)C1C2 (stereo not given)	1	0.13	4	1.1	-19
O=C(COc1ccc2c(c1)OCO2)NC12CC3CC(CC(C3)C1)C2	1.1	1.2	36*	-2.8	-9
CCCC(=O)Nc1ccc(C(=O)NNC(=S)NC(=O)c2cccs2)cc1	2.4*	-0.16	-4	-1.3	18
CCCCCCCCCOC(=O)C(CC(=O)O)N1CCOCC1 (stereo not given)	2*	-1.6	0	0.51	4
CCN1CCN(C(c2cc3cccc(C)c3[nH]c2=O)c2nnnn2Cc2ccccc2)CC1 (stereo not given)	1.5	-0.64	-4	-0.37	4
COc1cc2c(cc1OC)C(=O)CC(C)S2 (stereo not given)	1	-1.9	1	0.18	-10
CSCCC(/C(O)=C(\C#N)c1nc2ccccc2[nH]1)N1C(=O)c2ccccc2C1=O (stereo not given)	2*	-1.1	15	x	2

Compound activity: PubChem BioAssay, several laboratories
